Data reported in the supplement of paper PMC13380429.

tested on: Vero E6 infected with SARS-CoV-2; assay: morphology score (similarity to uninfected cells); higher = more like uninfected cells; conditions: 24 h

Compound	morphology score
COc1ccc(S(=O)(=O)N2CCC[C@H]2C(=O)Nc2cc(C)cc(C)c2)cc1 (10 µM)	-0.0886
O=C(CCCCCCCC(=O)NCCO)NCCO [adelmidrol] (10 µM)	-0.0406
Clc1ccc(C2(c3ccc(-c4cn[nH]c4)cc3)CCNCC2)cc1 (0.833333 µM)	0.29
NC(=O)CN1Cc2ccccc2OC1=O [caroxazone] (10 µM)	0.0974
Cc1cc(C)c(CNC(=O)c2cc(-c3ccc(N4CCN(C)CC4)nc3)cc3c2c(C)cn3C(C)C)c(=O)[nH]1 (10 µM)	0.171
Cc1nc(N)sc1-c1ccnc(Nc2ccc(N3CCOCC3)cc2)n1 (0.833333 µM)	0.443
CCC[C@H](N[C@@H](C)C(=O)N1[C@H](C(=O)O)C[C@@H]2CCCC[C@@H]21)C(=O)OCC [perindopril] (10 µM)	0.104
N=C(N)NC(=O)c1cnn(-c2cccc3ncccc23)c1C1CC1 [zoniporide] (10 µM)	0.127
COc1cc(C(=O)NCc2ccc(OCCN(C)C)cc2)cc(OC)c1OC [trimethobenzamide] (10 µM)	0.00196
Cc1[nH]cnc1-c1ccc(Cl)cc1 [lofemizole] (10 µM)	-0.0942
CC(C)(c1ccc(O)cc1)c1ccc(O)cc1 [bisphenol-A] (10 µM)	0.0642
CCOc1ccc2nc3cc(N)ccc3c(N)c2c1 [ethacridine-lactate-monohydrate] (10 µM)	0.0887
CC(OC(=O)OC1CCCCC1)OC(=O)C1=C(CSc2nnnn2CCN(C)C)CS[C@@H]2[C@H](NC(=O)Cc3csc(N)n3)C(=O)N12 (some centres not stated) [cefotiam-cilexetil] (10 µM)	-0.0288
O=C(Nc1cccc2cccnc12)c1ccc(N2C(=O)[C@@H]3[C@H](C2=O)[C@H]2C=C[C@@H]3C2)cc1 (10 µM)	0.00174
COc1cc(Cc2cnc(N)nc2N)cc(OC)c1OC [trimethoprim] (10 µM)	-0.0548
NC(=O)c1ncn([C@@H]2O[C@H](CO)[C@@H](O)[C@H]2O)c1O [mizoribine] (10 µM)	0.0626

tested on: Vero E6 infected with SARS-CoV-2; assay: SARS-CoV-2 infection rate relative to infected DMSO; higher = more infection, active = 60 or less; conditions: 24 h

Compound	SARS-CoV-2 infection rate
Cc1c(Cl)c(C)[n+]([O-])c(Cl)c1-c1noc(-c2cc(O)c(O)c([N+](=O)[O-])c2)n1 [opicapone] (10 µM)	102% (inactive)
Nc1ccn([C@@H]2O[C@H](CO)[C@@H](O)C2(F)F)c(=O)n1 [gemcitabine] (0.833333 µM)	114% (inactive)
COc1ccc(CNC(=O)c2sc3nc(C)cc(C)c3c2N)cc1 (10 µM)	104% (inactive)
CN(C)C/C=C/C(=O)Nc1cc2c(Nc3ccc(F)c(Cl)c3)ncnc2cc1O[C@H]1CCOC1 [afatinib] (0.833333 µM)	114% (inactive)
CC1(C)S[C@@H]2[C@H](NC(=O)[C@H](N)c3ccccc3)C(=O)N2[C@H]1C(=O)O [ampicillin] (10 µM)	102% (inactive)
c1ccc(CCCN2CCN(CCOC(c3ccccc3)c3ccccc3)CC2)cc1 (10 µM)	94% (inactive)
C[C@@H]1CC(=O)NN=C1c1ccc(NN=C(C#N)C#N)cc1 [levosimendan] (10 µM)	117% (inactive)
Oc1cccc(Nc2ccc(Nc3cccc(O)c3)nn2)c1 [beta-amyloid-synthesis-inhibitor] (10 µM)	104% (inactive)
CC(C)C(N)C(=O)O (stereo in doubt) [L-valine] (10 µM)	109% (inactive)
C[N+](C)(CCOc1ccccc1)Cc1ccccc1 [bephenium-hydroxynaphthoate] (10 µM)	94.5% (inactive)
COc1cc(Nc2c(C#N)cnc3cc(OCCCN4CCN(C)CC4)c(OC)cc23)c(Cl)cc1Cl [bosutinib] (10 µM)	96.5% (inactive)
COc1ccc2c(c1)C(=O)N(CCc1ccc(S(=O)(=O)NC(=O)NC3CCCCC3)cc1)C(=O)C2(C)C [gliquidone] (10 µM)	98.5% (inactive)
O=C(Cc1ccc(-c2ccccc2)cc1)Nc1ccccn1 [difenpiramide] (10 µM)	62% (inactive)
CCOC(=O)Nc1ccc2c(c1)N(C(=O)CCN1CCOCC1)c1ccccc1S2 [moracizine] (10 µM)	112% (inactive)
Cc1ccc(C)c(Oc2ccncc2C(=O)N2CCN(C3CC3)c3ccccc32)c1 (10 µM)	108% (inactive)
C#CCN(C)[C@H](C)Cc1ccccc1 [selegiline] (10 µM)	105% (inactive)
